FEN1 inh-1 = blocks human flap endonuclease 1. P39748. Recombinant FEN1 flap cleavage, fluorescence, 15 min. Potency, µM (series often up to 114 µM), for inactives: at the top dose activity change, negative = inhibition, hits mostly inhibitors. 390,000 tested, 0.35% active. AID 588795; also: % is scaled to controls: 0 for no effect and ±100 for the full control effect; nearly all actives have a fitted effect of over 65% in size
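With each library titrated from low to high concentration, compounds met 10 nM FEN1 for 15 min at room temperature before 50 nM substrate was added; readings at 0 and 15 min fed four-parameter Hill curve fits.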
TDP1 block = TDP1 (human) enzyme inhibition; Q9NUW8; recombinant TDP1, AlphaScreen DNA substrate cleavage; Potency, µM (highest dose often 130 µM), for the others: top-dose activity change, negative = inhibition, actives largely listed as inhibitors; 350,000 tested, 0.28% active; AID 485290; also: % is scaled to controls: 0 for no effect and ±100 for the full control effect; nearly all actives have a fitted effect of over 40% in size
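Recombinant human Tdp1 (E. coli-expressed, 1 nM final) preincubated with compounds 15 min at room temperature, then 5'-biotin/3'-phosphotyrosine-FITC DNA substrate (15 nM final) added for 5 min. AlphaScreen beads (10 ug/ml final) added 10 min; cleavage lowers signal.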
Pol eta inh-1 = DNA polymerase eta (human) inhibition; 390,000 tested, 1.2% active; recombinant Pol eta, fluorescent DNA replication assay; AID 588591; Potency, µM (doses to about 114 µM), inactives show at the highest dose activity change, negative = inhibition, hits mostly inhibitors; Q9Y253; also: % is scaled to controls: 0 for no effect and ±100 for the full control effect
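Fluorescent replication assay: 50 nM final substrate added after a 15 min room-temperature compound preincubation with 10 nM enzyme. Signal taken at 0 min and again at 10 min.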
Pol beta inh = inhibitors of human DNA polymerase beta. Potency, µM (top dose mostly 114 µM), inactives show at the top dose activity change, negative = inhibition, usual class: inhibitors. 340,000 tested, 1.3% active. Pol beta primer extension/strand displacement, fluorescence kinetic; also: % is scaled to controls: 0 for no effect and ±100 for the full control effect
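Values derive from four-parameter Hill fits of normalized kinetic data: reads at 0 and 10 min following addition of 50 nM substrate to 10 nM Pol beta preincubated 15 min with compound.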
Pol kappa inh-1 = DNA polymerase kappa (human) inhibition; Potency, µM (top dose mostly 107 µM), inactives show at the highest dose activity, negative = inhibition, most hits filed as inhibitors; purified Pol kappa, fluorescent DNA synthesis assay, 10 min; 400,000 tested, 0.53% active; Q9UBT6; also: % is scaled to controls: 0 for no effect and ±100 for the full control effect
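Fluorescent qHTS in 1536-well format: enzyme (10 nM) and compound sat 15 min at room temperature before 50 nM substrate (final) was added. Signal taken at 0 and 10 min; no-enzyme buffer wells were negative controls.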
Pol iota inh = DNA polymerase iota (human) inhibition. Q9UNA4. Pol iota fluorescent replication assay, 10 min. Potency, µM (highest dose often 115 µM), inactives show at the highest dose activity, negative = inhibition, usual class: inhibitors. 390,000 tested, 1% active
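Pol iota at 10 nM preincubated 15 min with compounds at room temperature; reaction started with fluorescent substrate, 50 nM final. Fluorescence read kinetically at 0 and 10 min; buffer-only wells as negative control.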
Pol kappa inh-2 = Pol kappa (human) inhibition, cherry-pick confirmation. Potency, µM, usual class: inhibitors. shares compounds with Pol eta inh-1. AID 720501. 920 tested, 76% active. purified Pol-kappa, fluorescent strand-displacement substrate
Pol eta inh-2 = confirmation of human DNA polymerase eta inhibitors; shares compounds with Pol eta inh-1; Pol eta primer extension, TAMRA/BHQ fluorescence, 10 min; Potency, µM, actives largely listed as inhibitors; 2,600 tested, 64% active; AID 720502
FEN1 inh-2 = confirmation of human FEN1 inhibitors; shares compounds with FEN1 inh-1; FEN1 flap cleavage, TAMRA/BHQ2 fluorogenic DNA substrate; 880 tested, 79% active; Potency, µM, hits mostly inhibitors; also: nearly all actives have a fitted effect of over 60% in size
The depositor's hits bear a star; ? = inconclusive; nt = no result given; [ ] = remark or other dose. Shown are actives, neighbours in structure and some others; about 2.4% of the full set was active somewhere. Calls follow the shape of the dose curve; as a rule, active = well fitted curve in the direction sought with a large enough effect; inconclusive = small, poorly fitted or top-dose-only effect, or another doubt; inactive = no such curve, though single readings can be large; an effect the other way counts as inactive or inconclusive. Potency is read from the fitted curve at half-maximal effect.

SMILES | FEN1 inh-1 | TDP1 block | Pol eta inh-1 | Pol beta inh | Pol kappa inh-1 | Pol iota inh | Pol eta inh-2 | others
COc1c(C(C)(C)C)cc([N+](=O)[O-])c(C)c1[N+](=O)[O-] | nt | 17% | nt | nt | nt | nt | nt
BrC(Br)Br | nt | 6% | nt | nt | nt | nt | nt
CN(C)c1ccc(N)cc1 | nt | 26% | nt | nt | nt | nt | nt
O=C(O)c1ccccc1Cc1ccccc1 | nt | 11% | nt | nt | 15%[60.1 µM] | nt | nt
CN1CCc2cc(O)c(O)cc2C1Cc1ccc(O)c(O)c1 (stereo not drawn) | nt | 4% | nt | nt | ? | nt | nt
NC1CCCC[C@H]1N (stereo partly drawn) | nt | 8% | nt | nt | nt | nt | nt
Nc1ccc2ccc3cccc[n+]3c2c1 | 50µM* | nt | ? | 4% | -26% | 3% | nt | FEN1 inh-2=?
Nc1c([N+](=O)[O-])ccc(Oc2ccccc2)c1Cl | nt | 21% | nt | nt | 2%[60.1 µM] | nt | nt
NS(=O)(=O)c1ccc(-c2ccc(C=C3C(=O)NC(=O)NC3=O)o2)cc1 | ? | nt | 18% | 18% | -18% | ? | nt
CC(C)[C@]1(NC(=O)[C@@H]2C=C3c4cccc5[nH]cc(c45)C[C@H]3N(C)C2)O[C@@]2(O)C3CCCN3C(=O)[C@H](Cc3ccccc3)N2C1=O (stereo partly drawn) | nt | 18%[56.1 µM] | nt | nt | ? | nt | nt
Cc1ccccc1-n1c(O)c(/C=C/C=Nc2ccccc2)c(=O)[nH]c1=O | -9% | 0% | ? | -3% | -14% | 79µM* | nt | FEN1 inh-2=85*
CCN(CC)c1ccc(/C=C2\C(=O)NC(=O)N(Cc3ccco3)C2=O)cc1 | ? | -14% | 22µM* | ? | 79µM* | 20µM* | ? | Pol kappa inh-2=34*
COc1ccc(OC)c(NC(=O)Cn2cc(C(=O)c3ccccc3)c3ccccc32)c1 | -16% | 6% | -21% | 1% | -26% | 4% | nt
CN1C(=O)NC(=O)/C(=C/c2ccc([N+](=O)[O-])s2)C1=O | ? | -9% | 22µM* | ? | ? | ? | 76* | FEN1 inh-2=7.6*
Cc1cc(/C=C2\C(=O)NC(=O)N(c3ccc(Cl)cc3)C2=O)c(C)n1C | -2% | 5% | -6% | 1% | -19% | -13% | nt
Cc1cc(/C=C2\C(=O)NC(=O)N(c3ccccc3)C2=O)c(C)n1-c1ccc(C(=O)O)c(Cl)c1 | -6% | nt | 10µM* | 22µM* | ? | ? | 34* | Pol kappa inh-2=19*
CN1CCC(N(C)c2nc(-c3ccc([N+](=O)[O-])cc3)nc3ccccc23)CC1 | 35µM* | 0% | -23% | 11µM* | -28% | ? | nt | FEN1 inh-2=34*
CN1CCc2nc(N)c(C#N)c(-c3ccccc3)c2C1 | -5% | 0% | -15% | -3% | 0% | ? | nt
OC(c1ccc(Cl)cc1)(c1ccc(Cl)cc1)C(Cl)(Cl)Cl | nt | 0% | nt | nt | nt | nt | nt
O=c1oc2ccccc2c(O)c1[C@H]1c2ccc(O)cc2Oc2c1c(=O)oc1ccccc21 | -3% | -12% | ? | 7% | -19% | -12% | ?

Screening results (PubChem BioAssay)
